Measured values: PubChem BioAssay (NCATS)
Inconclusive results are not listed. A call without a number means that no potency is given here. Activity calls are given as the source filed them. Unless noted, calls follow the shape of the full dose curve.

Tests used:
[1] = qHTS assay for measurement of the activity of small molecule inhibitors on Zika virus induced Caspase-3 activity in human astrocytoma cells (AID 1224859; active = well fitted curve in the direction sought with a large enough effect; an effect the other way counts as inactive or inconclusive); settings: SNB-19 ZIKV-induced caspase-3/7, luminescence, 6 h; series mostly up to 45.7 µM
Procedure, shortened: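 Readout is luminescence from Caspase-Glo 3/7 added after a 6 h ZIKV infection (2 FFU/cell) of compound-pretreated (1 h) SNB-19 cells; data expressed as % inhibition versus uninfected and infected wells.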

[2] = qHTS assay to identify small molecule inhibitors of chordoma cells - UCH-1 (AID 1259355; active = well fitted curve in the direction sought with a large enough effect; an effect the other way counts as inactive or inconclusive; also: nearly all actives have a fitted effect of over 55% in size; also: potency is read from the fitted curve at half-maximal effect); settings: UCH-1 chordoma viability, CellTiter-Glo, 48 h, combination; series mostly up to 46.1 µM
Procedure, shortened: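 A 48hr growth-inhibition format: each drug tested at 15 concentrations together with added auranofin, camptothecin, doxorubicin, rubitecan and topotecan, with cell viability quantified as CellTiter-Glo luminescence.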

[3] = qHTS assay to identify small molecule inhibitors of chordoma cells - UCH-2 (AID 1259356; active = well fitted curve in the direction sought with a large enough effect; an effect the other way counts as inactive or inconclusive; also: potency is read from the fitted curve at half-maximal effect); settings: UCH-2 chordoma viability, CellTiter-Glo ATP luminescence, 48 h; series mostly up to 46.1 µM
[4] = P-glycoprotein substrates identified in KB-8-5-11 adenocarcinoma cell line, qHTS therapeutic library screen (AID 1346987; active = well fitted curve in the direction sought with a large enough effect; an effect the other way counts as inactive or inconclusive; also: nearly all actives have a fitted effect of over 65% in size; also: potency is read from the fitted curve at half-maximal effect); settings: KB-8-5-11 (P-gp overexpressing) viability, CellTiter-Glo, 72 h; series mostly up to 44.5 µM
Procedure, shortened: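 Human cervical adenocarcinoma KB-8-5-11 cells, selected in colchicine to over-express P-gp and assayed without it, were exposed for 72 h to titrated compounds. An ATP-based luminescent viability signal gave AC50.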

[5] = Natriuretic polypeptide receptor (hNpr1) antagonism - Pilot counterscreen GloSensor control cell line (AID 1347045); settings: HEK293 cGMP GloSensor cells, SNP-stimulated luminescence, 20 min; series mostly up to 38.3 µM
Procedure, shortened: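 The SNP-driven cGMP luminescence signal (50 uM, 20 min, room temperature) was measured in GloSensor HEK293 control cells. Compounds were tested as a LOPAC titration series and preincubated for 30-50 min.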

[6] = target: Atrial natriuretic peptide receptor 1 (Homo sapiens) (UniProt P16066); assay: Natriuretic polypeptide receptor (hNpr1) antagonism - Pilot screen (AID 1347049); settings: hNpr1 cells, antagonist mode cGMP read-out; series mostly up to 57.5 µM;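 also: HEK293 cells with hNpr1 and GloSensor cGMP luciferase stimulated by 0.1 nM hNppA; agonist-evoked cGMP luminescence read 20 min after hNppA addition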
Sequence of Atrial natriuretic peptide receptor 1 (Homo sapiens) (P16066 whole entry, looked up): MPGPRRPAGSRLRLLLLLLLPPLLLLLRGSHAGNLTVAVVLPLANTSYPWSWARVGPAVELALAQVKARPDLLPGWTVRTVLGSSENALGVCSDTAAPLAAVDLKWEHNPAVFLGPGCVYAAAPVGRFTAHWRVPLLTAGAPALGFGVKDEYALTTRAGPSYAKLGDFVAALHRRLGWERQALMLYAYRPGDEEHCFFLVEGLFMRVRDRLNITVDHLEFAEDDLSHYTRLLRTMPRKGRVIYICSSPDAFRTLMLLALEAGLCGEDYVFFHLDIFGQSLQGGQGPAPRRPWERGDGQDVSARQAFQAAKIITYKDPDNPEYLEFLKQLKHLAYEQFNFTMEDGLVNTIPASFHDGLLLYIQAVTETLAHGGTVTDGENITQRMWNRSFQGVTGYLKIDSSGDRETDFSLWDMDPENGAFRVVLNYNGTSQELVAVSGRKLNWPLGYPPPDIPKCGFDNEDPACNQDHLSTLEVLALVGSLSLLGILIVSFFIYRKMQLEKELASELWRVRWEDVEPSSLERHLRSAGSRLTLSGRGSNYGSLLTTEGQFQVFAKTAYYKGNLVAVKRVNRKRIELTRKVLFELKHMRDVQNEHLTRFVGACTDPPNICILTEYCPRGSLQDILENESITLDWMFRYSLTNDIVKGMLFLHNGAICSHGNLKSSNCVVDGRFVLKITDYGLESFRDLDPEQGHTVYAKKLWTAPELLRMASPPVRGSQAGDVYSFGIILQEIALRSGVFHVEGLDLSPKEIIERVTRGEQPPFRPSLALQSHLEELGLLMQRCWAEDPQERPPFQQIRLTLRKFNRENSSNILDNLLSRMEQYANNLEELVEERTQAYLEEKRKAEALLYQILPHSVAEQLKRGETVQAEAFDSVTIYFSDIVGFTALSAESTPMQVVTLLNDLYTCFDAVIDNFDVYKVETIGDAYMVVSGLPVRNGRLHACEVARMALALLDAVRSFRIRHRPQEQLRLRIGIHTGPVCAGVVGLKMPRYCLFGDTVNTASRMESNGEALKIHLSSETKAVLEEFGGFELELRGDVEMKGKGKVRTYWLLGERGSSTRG
Procedure, shortened: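 Cells expressing receptor plus cGMP biosensor are seeded and incubated overnight at 37C, then loaded with GloSensor reagent (2% final) at room temperature for 2 h. Library compounds go on for 30 min. A pre-read precedes agonist (hNppA, 0.1 nM final) and a 20-min readout.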

[7] = target: Atrial natriuretic peptide receptor 2 (Homo sapiens) (UniProt P20594); assay: Natriuretic polypeptide receptor (hNpr2) antagonism - Pilot subtype selectivity assay (AID 1347050); settings: NPR2-expressing cells, cGMP antagonist-mode read-out; series mostly up to 38.3 µM
Sequence of Atrial natriuretic peptide receptor 2 (Homo sapiens) (P20594 whole entry, looked up): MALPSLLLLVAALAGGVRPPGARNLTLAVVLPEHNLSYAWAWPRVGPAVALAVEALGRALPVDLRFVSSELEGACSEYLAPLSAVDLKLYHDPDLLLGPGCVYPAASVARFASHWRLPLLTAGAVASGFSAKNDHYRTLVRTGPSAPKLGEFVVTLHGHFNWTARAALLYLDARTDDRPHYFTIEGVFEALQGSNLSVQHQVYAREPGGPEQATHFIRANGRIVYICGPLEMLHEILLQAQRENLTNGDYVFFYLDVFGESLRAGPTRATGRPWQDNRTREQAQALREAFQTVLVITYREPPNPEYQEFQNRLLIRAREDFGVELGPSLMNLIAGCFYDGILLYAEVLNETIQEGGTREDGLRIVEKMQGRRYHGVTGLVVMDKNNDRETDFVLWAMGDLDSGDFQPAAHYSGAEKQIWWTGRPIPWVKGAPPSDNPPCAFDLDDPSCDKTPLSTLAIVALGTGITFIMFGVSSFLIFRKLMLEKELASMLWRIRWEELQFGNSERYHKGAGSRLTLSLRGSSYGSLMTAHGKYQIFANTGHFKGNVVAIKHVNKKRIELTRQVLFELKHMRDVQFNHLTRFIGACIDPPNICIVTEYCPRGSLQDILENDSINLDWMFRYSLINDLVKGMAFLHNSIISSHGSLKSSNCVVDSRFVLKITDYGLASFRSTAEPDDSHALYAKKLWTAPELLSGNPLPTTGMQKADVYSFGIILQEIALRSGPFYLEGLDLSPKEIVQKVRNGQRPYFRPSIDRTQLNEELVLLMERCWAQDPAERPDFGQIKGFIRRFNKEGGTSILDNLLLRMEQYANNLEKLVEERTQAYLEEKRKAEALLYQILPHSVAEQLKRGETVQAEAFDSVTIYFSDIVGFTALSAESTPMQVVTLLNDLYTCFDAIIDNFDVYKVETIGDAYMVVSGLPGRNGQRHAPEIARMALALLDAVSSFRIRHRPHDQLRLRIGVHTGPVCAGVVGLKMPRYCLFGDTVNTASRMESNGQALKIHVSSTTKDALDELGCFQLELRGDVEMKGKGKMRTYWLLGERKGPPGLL
Procedure, shortened: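 Read-out: GloSensor luminescence (CCD imager), baseline vs post-stimulation. HEK293 cells expressing hNpr2; compounds pre-incubated 30-50 min at ambient temperature; hNppC 1 nM final, 20 min.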

[8] = NS1 protein of Zika virus - qHTS assay to identify small molecule inhibitors in human HEK 293 cells (AID 1347053; active = well fitted curve in the direction sought with a large enough effect; an effect the other way counts as inactive or inconclusive; also: nearly all actives have a fitted effect of over 55% in size); settings: HEK293 ZIKV MR766 infection, NS1 TR-FRET, 24 h; series mostly up to 46.1 µM
Procedure, shortened: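 Compound-treated (1 h pre-infection) HEK 293 cells infected with ZIKV MR766, MOI = 0.5; after 24 h at 37 C, NS1 read by TR-FRET; data normalized to uninfected and infected controls.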

[9] = target: Tyrosine-protein phosphatase non-receptor type substrate 1 (Homo sapiens) + Leukocyte surface antigen CD47 (Homo sapiens) (UniProt P78324+Q08722); assay: CD47-SIRPalpha protein protein interaction - LANCE assay qHTS validation (AID 1347057; active = well fitted curve in the direction sought with a large enough effect in the signal ratio, with a control signal flat, not every such curve was filed as active; the % refers to the signal ratio); settings: Recombinant CD47-His / biotin-SIRPalpha, TR-FRET ratio; series mostly up to 38.3 µM
Sequence of Tyrosine-protein phosphatase non-receptor type substrate 1 (Homo sapiens) + Leukocyte surface antigen CD47 (Homo sapiens) (P78324 whole entry, looked up, the tested form may be a part): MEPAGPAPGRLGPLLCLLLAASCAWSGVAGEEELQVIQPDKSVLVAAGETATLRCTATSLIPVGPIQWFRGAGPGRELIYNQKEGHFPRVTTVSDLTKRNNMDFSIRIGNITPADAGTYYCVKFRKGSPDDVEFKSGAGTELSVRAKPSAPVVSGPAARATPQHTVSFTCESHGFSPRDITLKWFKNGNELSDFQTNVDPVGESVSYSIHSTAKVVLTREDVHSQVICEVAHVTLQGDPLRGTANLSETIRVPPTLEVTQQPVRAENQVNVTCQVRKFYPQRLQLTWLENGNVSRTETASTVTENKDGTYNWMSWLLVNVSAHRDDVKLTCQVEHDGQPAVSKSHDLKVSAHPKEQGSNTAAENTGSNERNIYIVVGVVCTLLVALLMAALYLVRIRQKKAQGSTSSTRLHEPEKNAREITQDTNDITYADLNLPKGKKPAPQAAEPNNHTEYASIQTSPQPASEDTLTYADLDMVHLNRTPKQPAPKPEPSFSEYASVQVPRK
Sequence of Tyrosine-protein phosphatase non-receptor type substrate 1 (Homo sapiens) + Leukocyte surface antigen CD47 (Homo sapiens) (Q08722 whole entry, looked up, the tested form may be a part): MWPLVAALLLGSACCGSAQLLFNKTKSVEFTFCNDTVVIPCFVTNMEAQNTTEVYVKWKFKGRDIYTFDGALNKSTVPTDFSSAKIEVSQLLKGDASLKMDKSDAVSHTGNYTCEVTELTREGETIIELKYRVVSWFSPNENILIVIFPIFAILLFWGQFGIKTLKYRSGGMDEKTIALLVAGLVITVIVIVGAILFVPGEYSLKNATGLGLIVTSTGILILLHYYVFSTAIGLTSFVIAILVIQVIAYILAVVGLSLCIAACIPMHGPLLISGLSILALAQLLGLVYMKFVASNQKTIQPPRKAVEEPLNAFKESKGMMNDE
Procedure, shortened: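 Inhibition of soluble CD47/SIRPalpha ectodomain association by titrated compounds, measured as 665/615 nm time-resolved FRET ratio after sequential 30 min room-temperature incubations.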

[10] = P-glycoprotein substrates identified in KB-3-1 adenocarcinoma cell line, qHTS therapeutic library screen (AID 1346986; active = well fitted curve in the direction sought with a large enough effect; an effect the other way counts as inactive or inconclusive;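 also: potency is read from the fitted curve at half-maximal effect; potency is for cytotoxicity meaning loss of cell viability; nearly all actives have a fitted effect of over 60% in size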); settings: KB-3-1 parental cells viability, CellTiter-Glo, 72 h; series mostly up to 44.5 µM
Procedure, shortened: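 Using luminescence to quantify ATP, parental and P-gp-overexpressing KB cells were compared after 72 h compound titration. KB-8-5-11 was also run with the P-gp inhibitor tariquidar.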

SMILES	outcome [1]	Potency [2]	Potency [3]	Potency [4]	Potency [5]	Potency [6]	Potency [7]	outcome [8]	Potency [9]	Potency [10]
CC(C)[C@@]1(NC(=O)[C@@H]2C[C@@H]3c4cccc5[nH]cc(c45)C[C@H]3N(C)C2)O[C@@]2(O)[C@@H]3CCCN3C(=O)[C@H](Cc3ccccc3)N2C1=O	inactive	inactive	inactive	inactive	inactive	inactive	inactive			
CCCN(CCC)[C@H]1CCc2c(F)ccc(O)c2C1	inactive				inactive	inactive	inactive	inactive	inactive	
NC(CCCCCP(=O)(O)O)C(=O)O (stereo unspecified)	inactive				inactive	inactive	inactive	inactive	inactive	
C=CCN(C1=NCCN1)c1c(Cl)cccc1Cl	inactive	inactive	inactive	inactive	inactive	inactive	inactive			
NCCc1ccc(S(=O)(=O)F)cc1	inactive				inactive	inactive	inactive	inactive	inactive	
CCCN(CCC)C1CCc2cccc(O)c2C1 (stereo unspecified)	inactive				inactive	inactive	inactive	inactive	inactive	
CCN(CCCl)Cc1ccccc1Br	inactive				inactive	inactive	inactive			
COc1ccc(OC)c(C(O)C(C)N)c1 (stereo unspecified)	inactive				inactive	inactive	inactive	inactive	inactive	
C[C@@H]1O[C@H](C[N+](C)(C)C)CS1	inactive				inactive	inactive	inactive			
COc1ccc2c(c1O)-c1cccc3c1[C@@H](C2)N(C)CC3	inactive				inactive	inactive	inactive	inactive		
COc1ccc2c(c1)/C(=C/c1cnc[nH]1)C(=O)N2	inactive			5.17 µM (active)	inactive	inactive	inactive			7.31 µM (active)
C[N+](C)(C)CC#CCN1CCCC1=O	inactive				inactive	inactive	inactive	inactive		
CC(Cc1ccc(OCC(=O)O)cc1)NCC(O)c1cccc(Cl)c1 (stereo unspecified)	inactive				inactive	inactive	inactive	inactive	inactive	
C[CH2][Hg][S]c1ccccc1C(=O)O	inactive	3.16 µM (active)	3.66 µM (active)	2.31 µM (active)						
NC(=O)CI	inactive				inactive	inactive	inactive	inactive		
CCCn1c(C)c(C(=O)c2ccc3ccccc3c2)c2ccccc21	inactive				inactive	inactive	inactive			
O=[N+]([O-])c1ccc2nc(N3CCNCC3)ccc2c1	inactive				inactive	inactive	inactive	inactive	inactive	
N#CCCN	inactive				inactive	inactive	inactive	inactive	inactive	
C[Se]C[C@H](N)C(=O)O	inactive				inactive	inactive	inactive			
N[C@@H](Cn1ccc(=O)[nH]c1=O)C(=O)O	inactive				inactive	inactive	inactive			
CCCN1CC[C@@H]2c3cc(O)ccc3CC[C@@H]21	inactive				inactive	inactive	inactive	inactive	inactive	
CN1CCC(c2c[nH]c3ccc(O)cc23)CC1	inactive				inactive	inactive	inactive	inactive	inactive	
CCCN1CCc2cccc3c2[C@H]1Cc1ccc(O)c(O)c1-3	inactive				inactive	inactive	inactive			
CC(C)(O)[C@@H]1C2OC(=O)[C@@H]1[C@]1(O)C[C@H]3O[C@]34C(=O)O[C@H]2[C@]14C (tested in a mixture with another compound)	inactive				inactive	inactive	inactive	inactive	inactive	
O=C1CC[C@@]2(O)C3Cc4ccc(O)c5c4C2(CCN3CC2CC2)[C@H]1O5 (stereo partly specified)	inactive				inactive	inactive	inactive	inactive	inactive	
CCCN(CCC)CCc1c[nH]c2ccc(C(N)=O)cc12	inactive				inactive	inactive	inactive			
N[C@@H](CCl)C(=O)O	inactive				inactive	inactive	inactive			
CCN1C[C@@]2(COC)C3[C@@H](OC)C4[C@@H]1C3([C@@H]1C[C@]3(O)[C@H](OC(=O)c5ccccc5)[C@@H]1[C@]4(OC(C)=O)[C@@H](O)[C@@H]3OC)[C@H](OC)C[C@H]2O	inactive				inactive	inactive	inactive	inactive	inactive	
NCC(CP(=O)(O)O)c1ccc(Cl)cc1 (stereo unspecified)	inactive				inactive	inactive	inactive	inactive	inactive	
C[C@H](Cc1ccc2c(c1)OC(C(=O)O)(C(=O)O)O2)NC[C@H](O)c1cccc(Cl)c1	inactive				inactive	inactive	inactive	inactive	inactive	
